The record followed here is PubChem BioAssay AID1851 (National Center for Advancing Translational Sciences (NCATS), 2009).

By AC50 is commonly meant the concentration at which the activity in the assay is half-maximal.

The campaign covered roughly 16,000 compounds. About 2,600 (16%) were called active. About 20% were inconclusive and are not listed. Calls come from the whole dose curve; as a rule, active = well fitted curve in the direction sought with a large enough effect; inconclusive = small, poorly fitted or top-dose-only effect, or effect the other way; inactive = no such curve, though single readings can be large or run the other way. A selection follows.
% is set by controls: 0 for no effect and ±100 for the full control effect.

The target of this assay is Cytochrome P450 2D6 (Homo sapiens) (UniProt P10635). Put plainly: Cytochrome panel assay with activity outcomes. The settings on record: recombinant CYP, pro-luciferin dealkylation, luminescence, p450-cyp2d6; series mostly up to 57.1 µM. As to the method: The P450 gene superfamily is involved in the metabolism and clearance of xenobiotics. This assay used various human CYP P450 isozymes to measure the dealkylation of various pro-luciferin substrates to luciferin. The luciferin is then measured by luminescence after the addition of a luciferase detection reagent. Pro-luciferin substrate concentration in the assay was equal to its KM for its CYP P450 isozyme. Inhibitors and some substrates limit the production of luciferin, and decrease measured luminescence.
Sequence of Cytochrome P450 2D6 (Homo sapiens) (P10635 whole entry, looked up): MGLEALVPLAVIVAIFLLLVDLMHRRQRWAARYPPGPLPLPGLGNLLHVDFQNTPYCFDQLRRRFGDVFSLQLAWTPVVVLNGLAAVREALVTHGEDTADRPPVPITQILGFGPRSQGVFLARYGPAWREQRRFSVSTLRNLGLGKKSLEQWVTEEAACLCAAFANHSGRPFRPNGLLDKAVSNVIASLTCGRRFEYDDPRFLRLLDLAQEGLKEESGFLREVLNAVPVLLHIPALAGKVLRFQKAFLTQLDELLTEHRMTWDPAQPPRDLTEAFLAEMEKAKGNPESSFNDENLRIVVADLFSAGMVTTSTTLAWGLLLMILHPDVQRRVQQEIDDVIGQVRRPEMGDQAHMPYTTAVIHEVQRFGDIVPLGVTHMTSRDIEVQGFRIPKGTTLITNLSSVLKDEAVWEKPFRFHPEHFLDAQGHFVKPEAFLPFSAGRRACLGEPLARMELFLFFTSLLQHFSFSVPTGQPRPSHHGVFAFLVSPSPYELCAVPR
NCGC Assay Protocol Summary:
1, Reagent, 2 uL, Isozyme and Pro-Luciferin
2, Library compounds, 23 nl, 40 uM to 0.24 nM dilution series
3, Controls, 23 nl, Isozyme specific inhibitor
4, Reagent, 2 uL, NADPH regeneration solution
5, Incubation time, 60 min, Isozyme specific temperature
6, Reagent, 4ul, Detection reagent
7, Incubation time, 20 min, Isozyme specific temperature
8, Detection, 1 sec, ViewLux luminescent read
The luciferase-based P450-GloTM Screening Systems were obtained from Promega (Madison, WI) for CYP 1A2 (V9770), CYP 2C9 (V9790), CYP2 C19 (V9880), CYP 2D6 (V9890), and CYP 3A4 Luciferin-PPXE (V9910) and were adapted for 1,536-well microplates and an automated protocol. The control compounds furafylline for 1A2 (F124), sulfaphenazole for CYP 2C9 (S0758), ketoconazole for CYP 2C19 (K1003), quinidine for 2D6 (Q3625), and ketoconazole for 3A4 (K1003) were purchased from Sigma Aldrich (St. Louis, MO). Recombinant P450 enzymes were obtained from baculovirus constructs expressed in insect cells (BD/Gentest).
Medium-binding white solid Kalypsys plates used. Mixtures kept on ice. 1A2: 10 nM 1A2, 100 uM Luc-ME, 100 mM KPO4; 2C9: 10 nM 2C9, 100 uM Luc-H, 25 mM KPO4; 2C19: 5 nM 2C19, 10 uM Luc-H EGE, 50 mM KPO4; 2D6: 5 nM 2D6, 30 uM Luc-ME EGE, 100 mM KPO4; 3A4: 10 nM, 25 uM Luc-PPXE. All amounts are reflected in their final concentration, working concentration is 2x.
NADPH regeneration solution: 1.3 mM NADP+, 3.3 mM glucose-6-phosphate, 3.3 mM MgCl2, 0.4 U/mL glucose-6-phosphate dehydrogenase for all isozymes, 200 mM KPO4 for 3A4. Mixture prepared at RT but kept on ice during automated run.
RT incubation in auxilliary plate hotel for 1A2, 2D6, and 3A4; 37C for 2C9 and 2C19.
Keywords: P450, CYP1A2, CYP2C19, CYP2C9, CYP2D6, CYP3A4, Luciferase, MLSMR, MLSCN, NIH Roadmap, qHTS, NCGC
`NCCSS(=O)(=O)CCN`: the activity, negative = inhibition was 27.6% [at 11.4 µM] (inactive). For the compound `CCNc1ncc2nc(-c3cc(F)cc(F)c3)c(=O)n(CCOC)c2n1`, the AC50 is 0.316 µM (active). Still for that read-out and setting: the result for `CN(C)C(=O)c1ccc(-c2nc(Nc3ccncc3)c3ccccc3n2)cc1` reads “inactive”.

Consider `O=C1c2ccccc2C(=O)N1CC1c2ccccc2CCN1S(=O)(=O)c1ccccc1` (stereo unspecified), for which the AC50 result is “inactive”. Same read-out and setting: as for `COc1ccc(-n2c(=O)c(-c3ccc(Cl)cc3)nc3cnc(N4CCNCC4)nc32)cc1`, the entry is “inactive”.

`CN(C/C=C\c1ccccc1)Cc1cccc2ccccc12`: the AC50 was 0.251 µM (active). On the same count and under the same terms, the result for `Brc1ccc2cccnc2c1` reads “inactive”. With `COc1ncc2nc(CCc3ccccc3)c(=O)n(CCc3ccccc3)c2n1`, the AC50 result is “inactive”.

As to `Cc1cccc(CNc2cc(-c3ccoc3)ncn2)c1`, the AC50 is 25.1 µM (active).

In the case of `CC(=O)N1CCC2(CC1)CN(C(c1ccccc1)c1ccccc1)C2`, the AC50 result was “inactive”. For `CC1(C)SC(=S)N(Cc2ccc3c(c2)OCO3)C1N(O)C(=O)NC1CCCCC1` (stereo unspecified), the AC50 is 2.24 µM (active). As for `CCOC(=O)c1sc(NS(=O)(=O)c2ccccc2)nc1C`, the AC50 result is “inactive”. Take `COc1ccc(S(=O)(=O)N2CCC(C(=O)NCC3CCCO3)CC2)cc1C` (stereo unspecified): the AC50 result is “inactive”. Take `CN1CCCCC1=NCCCn1cnc2c1c(=O)n(C)c(=O)n2C`: the AC50 result is “inactive”. For `COc1ccc(NC(=O)N2CCCC3(CCN(C(=O)c4cccn4C)CC3)C2)cc1`, the AC50 result was “inactive”. In the case of `Cn1c(=O)[nH]c2ncn(C)c2c1=O`, the AC50 entry was “inactive”.

On to `CC(C)Cn1cnc2c(Sc3c([N+](=O)[O-])ncn3C)nc(N)nc21`, for which the activity, negative = inhibition is 8.92% [at 11.4 µM] (inactive).

As to `Cc1cccc(Sc2c([N+](=O)[O-])ncn2C)n1`, the AC50 entry is “inactive”. For the compound `O=c1c(-c2cccs2)nc2cnc(Oc3ccccc3)nc2n1C1CC1`, the AC50 entry was “inactive”.

On to `C[C@@H]1O[C@H](O[C@@H]2[C@@H](Oc3cc(O)c4c(c3)O[C@H](c3ccc(O)cc3)CC4=O)O[C@@H](CO)[C@@H](O)[C@H]2O)[C@@H](O)[C@H](O)[C@@H]1O`, for which the AC50 result is “inactive”. On the same count and under the same terms, the result for `CC(=O)N1N=C(c2cccc([N+](=O)[O-])c2)OC1c1ccccc1Cl` (stereo unspecified) reads “inactive”; that for `O=C(Nc1ccccc1)N1CCSc2cc(Cl)ccc21`, “inactive”. The same measure, in the same setting: as for `c1ccc2c(CN3CCN(Cc4c[nH]c5ccccc45)CC3)c[nH]c2c1`, the figure is 2.51 µM (active). In the case of `O=C1C2C3C=CC(C3)C2C(=O)N1/N=C/c1cn(Cc2ccc(F)cc2)c2ccccc12` (stereo unspecified), the AC50 entry was “inactive”. `O=C(NCC1CCCO1)c1ccc(CS(=O)(=O)Cc2ccc(F)cc2)o1` (stereo unspecified): the AC50 entry is “inactive”. With `C/C(=C(/CCO)SSC[C@@H]1CCCO1)N(C=O)Cc1cnc(C)nc1N`, the AC50 entry was “inactive”. On the same count and under the same terms, the result for `CCC(Sc1nc(=O)cc(N)n1CCc1ccccc1)C(=O)Nc1ccccc1C#N` (stereo unspecified) reads 15.8 µM (active); that for `CCCCC1(C)OC(=O)C(=Cc2ccc(N(CC)CC)cc2)C(=O)O1` (stereo unspecified), “inactive”; that for `CCOC(=O)Cc1csc(NC(=O)CCCCCN2C(=O)c3ccccc3C2=O)n1`, 14.1 µM (active). On to `Clc1ccc2c(c1)C(c1cccs1)=NNC(c1cccnc1)=N2`, for which the AC50 is 10 µM (active). Take `CC(C)(C)C(=O)N(CCN(C(=O)C(C)(C)C)c1ccccc1)c1ccccc1`: the AC50 result is “inactive”. With `CCOC(=O)C(=CNc1cccc(C)c1C)C(=O)OCC`, the AC50 was 1.58 µM (active).

In the case of `Cn1c(Cc2cccc3ccccc23)nnc1SCC(=O)N1CCN(c2ccccc2)CC1`, the AC50 result is “inactive”. As for `COCCNc1ccnc(-c2ccccc2C(F)(F)F)n1`, the AC50 entry is “inactive”. As to `CC(=O)NC(C)C(c1cccs1)N1CCN(c2ccccc2)CC1` (stereo unspecified), the AC50 entry is “inactive”.

Turning to `C=CCOc1c(Br)cc(CNc2ccc(NC(=O)C(C)C)c(OC)c2)cc1OC`, the AC50 result is “inactive”. Consider `COc1cccc(NC(=O)C2c3cc(OC)c(OC)cc3C(=O)N(C)C2c2cccnc2)c1` (stereo unspecified), for which the AC50 entry is “inactive”. Turning to `CCOC(=O)CSc1cc(=O)n(C)c2cc(Cl)ccc12`, the AC50 entry is “inactive”. Turning to `O=C(O)CCC(=O)c1ccc(Cl)cc1`, the activity, negative = inhibition is 11.7% [at 11.4 µM] (inactive). With `CS(=O)(=O)Nc1cccc(-c2ccc3ncnc(NC4CC4)c3c2)c1`, the AC50 result was “inactive”. In the case of `CC1CN(C(=O)c2cc3c(s2)CCC3)CC(C)O1` (stereo unspecified), the AC50 result is “inactive”. For `COCC(=O)N1CCC2(CCCN(Cc3ccccc3)C2)CC1`, the AC50 result is “inactive”. As for `COc1ccc(C2C(C(=O)N3CCOCC3)c3ccccc3C(=O)N2c2ccc(OC)cc2)cc1` (stereo unspecified), the AC50 result was “inactive”.

In the case of `CCN(CC)c1ccc2c(Cl)cc(=O)oc2c1`, the AC50 was 12.6 µM (active).

Consider `CC1=C(C(=O)Nc2ccccc2F)C(c2ccsc2)C2=C(CC(c3ccccc3)CC2=O)N1` (stereo unspecified), for which the AC50 entry is “inactive”.

As to `COCc1c(C(=O)OCC(=O)N2c3ccccc3NC(=O)C2(C)C)oc2ccccc12`, the AC50 result is “inactive”.

On to `COc1ccc(-c2cn3c(C)c(C(=O)NCCN4CCOCC4)sc3n2)cc1`, for which the AC50 entry is “inactive”. For the compound `CCOC(=O)c1cnc2cc(-c3ccc(C)cc3)nn2c1-c1ccccc1`, the AC50 result was “inactive”.

For `Nc1cc(C(=O)O)[nH]c(=O)n1`, the activity, negative = inhibition was 6.45% [at 11.4 µM] (inactive). As for `COc1cc(C=O)ccc1OCCCOc1ccccc1C(=O)O`, the AC50 entry is “inactive”.

As for `N#Cc1sc2nc(-c3cccs3)cc(-c3ccc(Cl)cc3)c2c1N`, the AC50 entry is “inactive”.
